# Data taken from the supplement of paper PMC11417369.
# ± gives the standard deviation of the averaged measurements. Whole data set: some 25,000 sequences, median “ln(normalized median fluorescence intensity)” near 7.9, cut for the highest 2% near 11. Only a selection was taken, and the highest values are over-represented in it overall.
# Test system: PfAP2-I AP2 domain 3 (GST-tagged)
# Assay: gcPBM binding intensity (ln(normalized median fluorescence intensity)); higher = stronger DNA binding
# In short: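 Binding intensity is the highest Masliner-normalised natural-log median intensity over replicate spots in either probe orientation. To obtain it, GST-tagged P. falciparum DNA-binding domains made in E. coli were incubated for 1 h on an Agilent 4 × 180k array of primer-extended double-stranded 36-bp intergenic genomic probes plus negative controls. Detection used Alexa488 anti-GST antibody with scanning at 488 nm.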
row,Sequence,gcPBM binding intensity (ln)
1,AAATACCTGATATATACACACTATGTTTTTCTTTTT [CACACA_site6680],7.77 ± 0.81
2,TATACGGACTCTAAGTGTACTTAAAATAATTCAAAC [XGTACX_site3606],7.75 ± 0.53
3,TATATATATATATATGCATGTACATATATTTGTTAT [TGCATGCA_site379],9.45 ± 0.14
4,AATAAAATAAATATATGTACATATATATAACCATTA [XGTACX_site5549],7.59 ± 0.38
5,TAATTAAATATTTCAGTGCATTATTTTATGATCCAT [GTGCAC_site9456],11.2 ± 0.76
6,TATGTATTTTTATGCACACATGCGTGGCTTATATAA [CACACA_site387],10.9 ± 0.13
7,AAAAATAGAATAAATACACACCCGTGTAACGGATTT [CACACA_site3372],7.29 ± 0.93
8,CATATATATCGTAATGCACACATGTAATTTCATAAT [CACACA_site811],11 ± 0.92
9,TAACTTAATTTTAATGCACACAATTTATATATATAT [CACACA_site6022],11.2 ± 0.52
10,CTATGCATTTATAGTGCATGTAAAATATAAGATAAT [TGCATGCA_site71],9.86 ± 0.085
11,CATGAATATTTTAATGTGCACATTTATCATTATATG,9.5 ± 0.21
12,ATATCATTTTCCTGCACACATAAATTTATATAATAT [CACACA_site1048],9.45 ± 0.38
13,AAAGTGTTAACCTAATCTTTAGTTTTTAAACAATAT [CACACA_negctrl_site841],7.49 ± 0.59
14,AATATTTTTTTATAAACACACATATATATAAATATA [CACACA_site3524],7.89 ± 0.33
15,TAAATCACAAAATTATGTACTAAGAAGGAGCAACAT [XGTACX_site6742],8.05 ± 0.45
16,TTAAAAAATAACAAGGTGCAAATAGGTTTATAAAAT,10.84 ± 0.064
17,TAAATGAAAATATGTACACACTTGAAAACTTTTATG [CACACA_site7388],7.84 ± 0.45
18,AATAATCTATATTGTACACACAAAATGGGAAAAAAA [CACACA_site6969],8.11 ± 0.73
19,TTTTTTTTTTGTAATTGTACTTTTTTAATACTTCTA [XGTACX_site4195],7.74 ± 0.82
20,ATGTTACACCGACACACACACATAAAAAAACAAAAA [CACACA_site5750],8.15 ± 0.34
21,TACTTTTCTTAAAGATGTACGTTTTAAAAATAAAAT [XGTACX_site14],7.81 ± 0.2
22,TATCCATTTCTTTATGTGCACATTAAATATATTTGT,10.2 ± 0.4
23,AAATAAGAAAAAGCGCGTACACATAACATTTTTATA [XGTACX_site8807],7.82 ± 0.54
24,CCATCTTTTTTACGATGTACAAGTATAAGGTATACG [XGTACX_site2697],7.76 ± 0.46

row,Sequence,gcPBM binding intensity (ln)
1,ACCTTATAAAAAAAAAGTACATATATAAATAATAAA [XGTACX_site4338],8.29 ± 0.13
2,GTGTGGTTACAGACACGAACACATTTTTTAAATATT [CACACA_negctrl_site83],7.83 ± 0.28
3,AAAATATATACACAAACATGCATATAATAAATAAAT [TGCATGCA_site711],7.98 ± 0.83
4,AATAATACATCCTTAGTGCAGAAATAAAAATTAAGC [GTGCAC_site9955],9.76 ± 0.24
5,TATTATATTTGTATGTGTACTTATATGGTTGTAATA [XGTACX_site4548],7.87 ± 0.26
6,AAAAAAAATAAAATGAATAAATAAGAATTACATATT [CACACA_negctrl_site863],7.39 ± 0.65
7,TATGTTTTTGAATGAGTGCATTAAAATAAAACATTT,11.3 ± 0.61
8,TAAGAAATAAATAGTACACACATAGACACCCACCGA [CACACA_site1516],8.86 ± 0.15
9,ATATATCAAGGGAGTGAATGTTATGCATATGAATAT [TGCATGCA_negctrl_site573],7.82 ± 0.83
10,TTTCACCATATAAACGTGCACACTACAAAAATATAT [CACACA_site2547],11.1 ± 0.35
11,TGATATAAAATTAAAGTGCAAAAAAAAAATAAAAAA,10.06 ± 0.078
12,TTAAAATAGATATTAGTGCAAAAAAAAAAAAATAAA,10.7 ± 0.23
13,TTTGATAAATTATACACACACAATATATATAAAATA [CACACA_site2023],7.72 ± 0.51
14,TATCATTTTTTTAAAACACACATAATAATATAAATA [CACACA_site2845],7.82 ± 0.31
15,AAATATTATTGACGATGTACTTCTATTCATAAGTAT [XGTACX_site3964],7.55 ± 0.5
16,AACAACAACTAATATGCACACATTTAAAAACAAAAT [CACACA_site2440],9.42 ± 0.26
17,TATATATATTAGTGTGCACACTTTTTATTTTTATCC [CACACA_site8506],9.33 ± 0.4
18,ACATATTATTCAAGTGCACACTTTATATTTATGATT [CACACA_site3295],9.715 ± 0.035
19,TTTTTTTTCTAAATTATATGAAAATATATGTTATGT [GTGCAC_negctrl_site85],7.79 ± 0.23
20,TATTCAATACTTAATGCACACAATAAAAAAAATATG [CACACA_site2467],10.9 ± 0.71
21,TGATTCTAACTTATGGTGCAACATTATGGACACCGT,10.3 ± 0.35
22,ATTAATAATCGAAAGGTGCACTTTGATTTGATAACA,11.2 ± 0.3
23,ATTTTCTTTCTATGCACACGCACGTATTTGCACCCA [CACACA_site3350],11.5 ± 0.39
